Assay results as given in PubChem BioAssay.

tested on: Fibrinogen (Alexa647-labelled); experiment: Alexa647-fibrinogen binding to printed small molecules – biochemical, small-molecule microarray, 635/667 nm fluorescence, artefact control for SMM control-protein annotation, profiling panel (AID 1131); conditions: fibrinogen-A647 binding fluorescence, higher = more signal;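 further: z-score merges 667 nm fluorescence with per-spot signal-to-noise over triplicate slides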

Compound	composite z-score
COCCCNC(=O)[C@@]1(c2ccc([N+](=O)[O-])cc2)CC(=O)N(C(C)C)[C@@H]1c1ccc(CO)cc1	-0.779
CN1C(=O)C2C=CC(C(O)c3ccc(I)cc3)N(Nc3ccccc3)C2C1=O (stereo not drawn)	1.02
CCOC(=O)C1=C[C@@H](c2ccccc2)N(S(=O)(=O)c2ccc(C)cc2)[C@H]1c1ccccc1	-0.276
CC1CC/C=C\[C@H]2OC34C=CCN(C(C)(C)C)C(=O)[C@H]3N(C(CO)C(C)C)C(=O)[C@@H]4C2C(=O)O1 (stereo partly drawn)	-1.26
COC(=O)[C@@]1(Cc2ccc(F)cc2)[C@H]2c3cc(C(=O)N4CCCC4)n(CC4CC4)c3C[C@H]2CN1C(=O)c1ccccc1	1.03

biological target: Follistatin (Homo sapiens) (UniProt P19883); experiment: FST protein binding to printed compounds – biochemical, small-molecule microarray, 635/667 nm fluorescence, primary screen (AID 1132); conditions: 635 nm fluorescence, higher = more signal
Sequence (P19883 whole entry, looked up): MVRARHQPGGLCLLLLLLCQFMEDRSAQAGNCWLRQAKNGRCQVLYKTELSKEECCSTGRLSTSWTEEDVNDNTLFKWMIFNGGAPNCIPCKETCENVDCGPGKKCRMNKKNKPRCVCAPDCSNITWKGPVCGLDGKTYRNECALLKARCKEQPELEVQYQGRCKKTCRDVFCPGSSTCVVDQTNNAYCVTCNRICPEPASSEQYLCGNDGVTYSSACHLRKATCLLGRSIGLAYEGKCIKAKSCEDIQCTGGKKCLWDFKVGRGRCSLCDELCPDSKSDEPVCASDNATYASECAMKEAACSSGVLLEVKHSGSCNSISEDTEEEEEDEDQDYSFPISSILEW

Compound	composite z-score
COCCCNC(=O)[C@@H]1c2ccccc2C(=O)N(C2Cc3ccccc3C2)[C@H]1c1ccc(CO)cc1	1.08
COc1ccc([Si](C)(C)[C@H]2[C@H](CCO)O[C@@]3(C(=O)N(Cc4ccccc4)c4ccc(N5CCOC5=O)cc43)[C@@H]2C)cc1	0.701
C[C@@]12COC[C@]13C=C(Br)[C@H](C2)[C@@]1(CO1)C3=O	-0.222
Nc1cc(Br)ccc1C(=O)O	0.181
COC(=O)[C@@]1(Cc2ccccc2)[C@H]2c3cc(C(=O)N(C)C)n(CCn4cc([N+](=O)[O-])nc4C)c3C[C@H]2CN1C(=O)c1ccccc1	0.387
C=C(/C(=C/C[C@@H](OC(C)=O)c1ccc(CO)o1)c1cc(C(=O)OC)ccc1OC)C(C)C	0.913
CC(C)C(=C=CC[C@H](O)c1cccc(OCCO)c1)CCO	0.277
C=CCN1C(=O)[C@]2(O[C@H](CCO)[C@@H]([Si](C)(C)c3ccc(OC)cc3)[C@@H]2C)c2cc(NC(=O)c3ccc(OC)cc3)ccc21	1.36
